SMILES strings stand for the structures. A number with no mark means an inactive call. Where a call stands in place of a potency, no number is given. The source made the active and inactive calls. The call rests on the fitted dose curve; in most records, active means well fitted curve in the direction sought with a large enough effect in the repeat runs; inconclusive means weak or mixed curves; inactive means flat fitted curve, though single readings scatter.

The nature of the test: qHTS assay to test for compound auto fluorescence at 460 nm (blue) in HEK293 cell free culture (AID 720681). The following applies: cell-free medium, autofluorescence 405/460 nm (blue); series mostly up to 91.3 µM. From the text:
U.S. Tox21 Program National Center for Advancing Translational Sciences [NCATS] NIH Chemical Genomics Center [NCGC] U.S. Environmental Protection Agency [EPA] National Institutes of Environmental Health Sciences [NIEHS] National Toxicology Program [NTP] U.S. Food and Drug Administration [FDA] Tox21 Assay Overview: Compound auto fluorescence often interferes with screening of the compound library against various biological targets and signaling pathways. Some of these compounds may have fluorophoric properties. Such properties may interfere with the assay outputs resulting in false positives and/or negatives. To decrease such complications and ensure the compound activities are relevant in terms of biological response, the Tox21 10K compound library was screened for auto fluorescence. From the fluorophores used as reporter signals in our screening assays, the auto fluorescence equivalencies of compounds against three fluorophores have been evaluated: Triamterene, Fluorescein and Rose Bengal sodium for blue, green and red fluorescence, respectively. The fluorescence intensities were measured using Excitation/Emission wavelengths at 405/460nm, 485/535nm and 540/590nm for blue, green and red labels, respectively. This assay includes the blue fluorescence data.
Tox21 Assay Protocol Summary: 5 uL of culture medium (DMEM containing 10% FBS) per well was dispensed into black wall/clear bottom 1536-well plates using a Multidrop Combi Dispenser (ThermoFisher Scientific, Waltham, MA). After 23 nL compound or DMSO vehicle was transferred into assay plate by a pintool work station (Kalypsys, San Diego, CA), fluorescence intensities in the assay plates were measured by an Envision (PerkinElmer, Shelton, CT) plate reader using three labels for measuring blue, green and red fluorescence at […] 460, 535 and 590nm respectively.
On the technique in general: qHTS replaces the single test concentration by a dilution series.
Take `Cc1occc1S`: the Potency entry was “inactive”.
In the case of `CCOc1cc(OCC)c(C(=O)CCC(=O)O)cc1OCC`, the Potency result was “inactive”.
Same read-out and setting: the entry for `ClC(Cl)(Cl)c1ccc(C(Cl)(Cl)Cl)cc1` is “inactive”; for `FC(F)(F)C(F)(F)C(F)(F)C(F)(F)C(F)(F)C(F)(F)CCI` it is “inactive”; for `CCOC(=O)C1=C(C)NC(C)=C(C(=O)OC)C1c1cccc([N+](=O)[O-])c1` (stereo not given) it is “inactive”.
Turning to `O=C(c1ccccc1)c1ccc2n1CCC2C(=O)O` (stereo not given), the Potency entry is “inactive”.
As to `O=S1(=O)N=C(O)c2ccccc21`, the Potency result was “inactive”.
As to `Cn1c(=O)c2c(ncn2CC(O)CO)n(C)c1=O` (stereo not given), the fluorescence, % of fluorescent control is -0.0654% [at 18.6 µM].
As for `CC(C)(C)C1CCCCC1O` (stereo not given), the Potency result was “inactive”.
Still for that read-out and setting: the entry for `CCOc1ccc2[nH]cc(C(=O)NCc3ccccc3)c(=O)c2n1` is “inactive”; for `CCCCCOC(=O)COc1cc(N2C(=O)C3=C(CCCC3)C2=O)c(F)cc1Cl` it is “inactive”.
As for `C=C(C)C(=O)OCCOc1ccccc1`, the Potency entry was “inactive”.
For `CC(=O)N(O)CCCCCNC(=O)CCC(=O)N(O)CCCCCNC(=O)CCC(=O)N(O)CCCCCN`, the fluorescence, % of fluorescent control is 0.0573% [at 18.6 µM].
Consider `CCC(=O)OC(C)(C)C1CC=C(C)CC1` (stereo not given), for which the Potency result was “inactive”.
Still for that read-out and setting: the entry for `CCOC(=O)C1=NN(c2ccccc2)C(=O)C1` is “inactive”; for `CCOC(=O)CC(=O)c1cc(F)c(Cl)nc1Cl` it is “inactive”; for `NCCCOCCOCCOCCCN` it is “inactive”.
With `N#CCCNCCC#N`, the Potency entry is “inactive”.
For the molecule `CC(=O)c1c(C)c([N+](=O)[O-])c(C(C)(C)C)c([N+](=O)[O-])c1C`, the Potency entry was “inactive”.
On the same count and under the same terms, the result for `C[C@@H](C1=C(CCN(C)C)Cc2ccccc21)c1ccccn1` reads “inactive”.
In the case of `CCCCCCCCCO`, the Potency entry was “inactive”.
Take `CC(CN)CCCN` (stereo not given): the Potency result is “inactive”.
With `Cc1ccc(C(C)c2ccc(C)c(C)c2)cc1C`, the Potency entry is “inactive”.
Consider `CC(C(=O)O)c1ccc(-c2ccccc2)c(F)c1` (stereo not given), for which the Potency result was “inactive”.
Take `CCCCCCCCCCCCCCC1CO1` (stereo not given): the Potency entry is “inactive”.
In the case of `CC(C)c1ccccc1C(C)C`, the Potency result was “inactive”.
For `CC1=CCC(C(C)C)C=C1` (stereo not given), the Potency entry is “inactive”.
The same measure, in the same setting: the result for `Cc1ncsc1CCO` reads “inactive”; that for `O=[N+]([O-])c1cc[n+]([O-])cc1`, “inactive”; that for `CCCCCCOC(=O)CCC`, “inactive”.
Turning to `O=C(CC(=O)c1ccccc1)c1ccccc1`, the Potency result is “inactive”.
On to `CCN(CC)CCOC(=O)C1(c2ccccc2)CCCC1`, for which the Potency result is “inactive”.
Still for that read-out and setting: the entry for `C=CC[N+]1([C@H]2C[C@H]3[C@@H]4CC[C@H]5C[C@H](OC(C)=O)[C@@H](N6CCCCC6)C[C@]5(C)[C@H]4CC[C@]3(C)[C@H]2OC(=O)CC)CCCCC1` is “inactive”; for `CN(C)CCCNCCCN` it is “inactive”.
Consider `N#Cc1cc2ccccc2c2ccccc12`, for which the Potency entry was “inactive”.
For `CC(C)c1cccc(C(C)C)c1NC(=O)NS(=O)(=O)c1cc(C(C)(C)O)co1`, the Potency entry was “inactive”.
For the molecule `CC(=O)[C@@]1(O)CC[C@H]2[C@@H]3C[C@H](C)C4=CC(=O)CC[C@]4(C)[C@H]3CC[C@@]21C`, the Potency result was “inactive”.
Take `C1=Cc2ccccc2C1`: the Potency result is “inactive”.
The same measure, in the same setting: the entry for `O=C(O)/C=C/c1cnc[nH]1` is “inactive”.
Still for that read-out and setting: the entry for `N#CCc1cccc(C(F)(F)F)c1` is “inactive”.

The record behind these values is PubChem BioAssay (Tox21).
